Screening results: PubChem BioAssay, PCMD
The list is not random: actives were taken first. Their share in the collection is about 0.58%.
C1s inh – complement C1s protease inhibitors, primary screen, biochemical, 10-compound mixtures; purified C1s, fluorogenic AMC substrate, pooled mixtures; mean inhibition % of two 10-compound mixtures (hits give high values), % at 5 µM (by protocol); Complement C1s subcomponent (Homo sapiens), P09871; 0.16% of 62,000 active;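 active = inhibition above 20% in each of the two 10-compound mixture wells holding the compound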;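 also: 0% = enzyme wells lacking compound mixture and 100% = no-enzyme blank wells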
CatL inh – inhibitors of human cathepsin L, biochemical; Procathepsin L (Homo sapiens), P07711; purified cathepsin L, fluorogenic substrate, fluorescence; inhibition, %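 (tested at 10 µM)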; 0.17% of 58,000 active; AID 460, 2006; in the data active = inhibition above about 45%;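 also: 0% = enzyme with no compound and 100% = no enzyme blank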
Target sequence (P07711 114-288 limits assumed): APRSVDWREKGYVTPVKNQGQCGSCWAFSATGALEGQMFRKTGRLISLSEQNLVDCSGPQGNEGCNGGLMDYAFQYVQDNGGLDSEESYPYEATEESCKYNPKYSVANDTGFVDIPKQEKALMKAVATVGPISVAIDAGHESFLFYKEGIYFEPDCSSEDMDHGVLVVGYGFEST
Target sequence (P07711 292-333 limits assumed): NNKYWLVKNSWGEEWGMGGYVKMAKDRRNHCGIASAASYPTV
CatB block – human cathepsin B inhibitors, primary screen, biochemical, fluorogenic substrate; 0.1% of 63,000 active; inhibition, %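 (tested at 10 µM)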; P07858; purified cathepsin B, fluorescence; in the data active = inhibition above about 21%;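 also: 0% = enzyme with no compound and 100% = no enzyme blank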
CatS block – inhibitors of human cathepsin S, biochemical, compound mixtures. P25774. recombinant cathepsin S, AMC dipeptide fluorescence, pooled mixtures. inhibition, %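 (tested at 5 µM per compound within 10-compound mixtures)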. 0.06% of 62,000 active. AID 501, 2006; in the data active = inhibition above about 32%, passing the limit was not always enough; inconclusive = no clear call, values can overlap the other calls;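 also: 0% = enzyme without compound and 100% = blank without enzyme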
Target sequence (P25774 115-331 limits assumed): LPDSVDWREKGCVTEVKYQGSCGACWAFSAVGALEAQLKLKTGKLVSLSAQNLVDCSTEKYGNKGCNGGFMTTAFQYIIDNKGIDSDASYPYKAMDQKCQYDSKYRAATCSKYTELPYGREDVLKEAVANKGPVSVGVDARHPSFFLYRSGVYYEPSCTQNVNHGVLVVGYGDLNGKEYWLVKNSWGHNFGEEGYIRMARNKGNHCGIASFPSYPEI
CatG inh – human cathepsin G inhibitors, primary screen, biochemical, pooled compound mixtures, AMC fluorescence. P08311. purified enzyme, AMC-tetrapeptide fluorescence. inhibition, % at 5 µM (by protocol). 0.2% of 62,000 active. AID 581, 2007;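 active = inhibition above 20% in each of the two mixture wells holding the compound; inactive = inhibition of 20% or less in either well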;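 also: 0% = enzyme control without mixture and 100% = blank lacking enzyme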
CatB mixtures – cathepsin B inhibitors from pooled compounds, primary screen, biochemical, compound mixtures, AMC fluorescence | inhibition, %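 (ten-compound pools at 5 µM per compound and 50 µM total)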 | Purified cathepsin B, AMC dipeptide fluorescence | AID 488, 2006 | P07858 | 0.06% of 62,000 active; in the data active = inhibition above about 22%, passing the limit was not always enough; inconclusive = no clear call, values can overlap the other calls;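 also: 0% = enzyme without compound and 100% = no enzyme blank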
Starred values were filed as active, the others as inactive; ? = inconclusive; . = no result given.

SMILES	C1s inh	CatL inh	CatB block	CatS block	CatG inh	CatB mixtures
O=C(CSc1ccc2nnc(-c3ccc(Cl)cc3)n2n1)N1CCN(c2ccccc2)CC1	1	11	2	13	11	2
Cc1nc(CNS(=O)(=O)c2cc(C)c(C)cc2C)cs1	57*	9	3	26	7	7
Cc1nc2sc(C(c3ccccc3)N3CCN(C)CC3)c(O)n2n1 (stereo not given)	-2	-5	1	-9	7	3
CC1CCN(S(=O)(=O)c2cccc(C(=O)NCc3cccs3)c2)CC1	23*	-1	-2	-6	16	4
O=C(NCc1ccco1)C(Cc1ccccc1)N1C(=O)C2C3C=CC(C3)C2C1=O (stereo not given)	-4	54*	5	12	8	0
COc1cc(NC(=O)c2csc3c2CCCC3)ncn1	38	-9	4	-2	34*	2
CCCCCn1c(=O)[nH]c2cc(C(=O)NCCCN3CCC(C)CC3)ccc2c1=O	-3	-9	5	24	-3	6
COc1nc(N2CCCCCC2)nc(N2CCCCCC2)n1	26	1	4	-4	-9	3
Cc1cc(C)c2c(=O)n(CC(=O)NCCCN3CCN(c4ccccc4F)CC3)sc2n1	14	65*	3	6	10	7
O=C(Oc1oc(-c2ccco2)nc1C=Nc1ccccc1)c1ccco1	14	18	22*	2	11	11
O=C(CCS(=O)(=O)c1cccc2nonc12)N1CCN(c2ccc(F)cc2)CC1	-12	-4	4	-4	-1	1
CN/C=C1\C(=O)C(C)(C)Oc2ccc3ccc(=O)oc3c21	23*	12	5	1	10	5
c1ccc(Cn2nnnc2C(c2cccnc2)N2CCN(c3ccccc3)CC2)cc1 (stereo not given)	-1	-3	-1	-8	-2	5
Nc1nonc1-c1nc2ccccc2n1Cc1ccc(Cl)cc1	13	30	8	-2	8	22
CCS(=O)(=O)c1ccc(NC(=O)c2ccccc2Cl)c(O)c1	-97	6	0	-15	-4	-12
COCCCNC(CC(=O)Nc1ccccc1C(=O)OC)C(=O)O (stereo not given)	22*	14	7	-2	14	5
Cn1c(C(=O)NCCCN2CCN(c3ccccc3F)CC2)cc2c(=O)n(C)c3ccccc3c21	12	6	4	34	4	5
COC(=O)c1ccc(NC(=O)c2ccc(CN3CCOCC3)cc2)cc1	-29	84*	1	6	-29	1
Cc1cc(NC(=O)c2cccc(S(=O)(=O)N3CCCCCC3)c2)n(-c2ccccn2)n1	43*	-4	0	-4	42	-2
O=C(CN1CCCC1)Nc1ccc(-c2nc3cc(NC(=O)CN4CCCC4)ccc3o2)cc1	-13	-279	-4	8	1	2
COc1ccc(Cl)c(Cn2c(NCc3ccccn3)nc3c2c(=O)n(C)c(=O)n3C)c1	-10	-1	-2	22	1	-1
O=C(NCCN1CCOCC1)c1noc2c1CCc1ccccc1-2	20	10	1	30	90*	4
COC(=O)c1ccc(NC(=O)CSc2nnc(CNc3ccc(F)cc3)n2C)cc1	-8	9	-4	9	7	-1
O=C(O)c1cc(S(=O)(=O)Nc2ccc3c(c2)OCCO3)c(Cl)cc1Cl	11	8	13	16	13	5
CC(=O)Nc1c(C(=O)C2CC2)oc2ccccc12	-15	5	7	16	9	34
SMILES	C1s inh	CatL inh	CatB block	CatS block	CatG inh	CatB mixtures
Cc1ccc(Oc2ccc(S(=O)(=O)N3CCOCC3)cc2C(N)=O)c(-n2nc3ccccc3n2)c1	-66	11	4	0	-9	-5
O=c1c(-c2ccco2)[n+]([O-])c2ccccc2n1OCc1ccccn1	29*	9	-1	14	20	7
CCCCOc1ccccc1NC(=O)Cn1c(-c2nonc2N)nc2ccccc21	-163	60*	54*	-7	-14	-3
CCOc1cc2[nH]c(=O)n(CCCCC(=O)NC3CCCCC3)c(=O)c2cc1OCC	6	5	5	-3	7	-2
COc1ccc(NC2=NCCC(=O)N2Cc2cccs2)cc1	3	0	0	-3	10	-2
O=C(CC(c1ccccc1)c1ccco1)N1CCOCC1 (stereo not given)	-74	18	8	59*	-11	7
COc1cc(Cn2c(-c3nonc3N)nc3ccccc32)ccc1C	0	23	50*	3	-2	30
COc1ccc(OC)c(-c2cc(C(=O)Nc3c(C)nn(Cc4ccccc4)c3C)no2)c1	-18	3	2	19	50*	0
O=S(=O)(c1ccccc1F)N(Cc1ccco1)Cc1nnc(-c2ccccc2Br)o1	0	47*	-2	-13	-2	-3
Cn1c(Cn2c(=O)sc3ccccc32)nnc1SCC(=O)NCCc1ccccc1	17	.	1	-1	11	4
COc1ccccc1S(=O)(=O)Cc1ccc(C(=O)NCCN2CCCCCC2)o1	-10	50*	2	-2	3	5
c1cc(-c2nc3cc(Oc4ccc5oc(-c6ccncc6)nc5c4)ccc3o2)ccn1	-6	-8	2	-2	-1	-3
COc1ccc(CNc2nc(-c3cccnc3)nn2C(=O)c2ccco2)cc1	0	-6	1	-2	12	-7
Nn1c(SCC(=O)NC2CCCc3ccccc32)nnc1-c1cccs1 (stereo not given)	12	7	2	-9	9	2
CC1CCN(CCCNC(=O)c2cc3c(=O)n(C)c4ccccc4c3n2C)CC1	-5	-1	1	?	6	0
CCOC(=O)c1sc(=NC(=O)c2ccc(S(=O)(=O)N3CC(C)OC(C)C3)cc2)n(C)c1C (stereo not given)	-6	-14	43*	-2	3	2
O=C(CC1Oc2ccccc2NC1=O)NC1CC1 (stereo not given)	3	.	-4	0	9	0
Cn1nc(C(=O)Nc2c(-c3ccccc3)nc3sccn23)c2ccccc2c1=O	-5	8	3	12	10	3
Nc1nonc1-c1nc2ccccc2n1CC(=O)N1CCN(c2ccc(F)cc2)CC1	-4	.	37*	4	1	10
CCOc1ccccc1NC(=O)CCC(=O)O	40	0	1	-5	15	10
CC(=O)Nc1ccc(C(=O)Nc2ccc3c(c2)OCO3)cc1	2	-7	0	-6	8	4
COc1ccc2c(c1)CCc1c(C(=O)Nc3ccc(OC)c(OC)c3)noc1-2	19	-1	-1	-4	37*	5
CC1CCCCN1Cc1nc2c(c(=O)n(C)c(=O)n2C)n1Cc1cccc2ccccc12 (stereo not given)	15	4	5	8	8	3
Cn1c(=O)c2cc(NC(=O)c3ccccc3Cl)c(=O)oc2n(C)c1=O	14	.	5	2	20*	9
